Screens deposited in PubChem BioAssay by National Center for Advancing Translational Sciences (NCATS).
Anesthetic bind: qHTS Assay for Identification of Novel General Anesthetics | Ferritin light chain (Equus caballus), P02791 | apoferritin/1-aminoanthracene competitive binding, fluorescence | Potency, µM (series often up to 77.5 µM), for the others: top-dose activity change, negative = displacement, hits mostly inhibitors | actives 0.074% (n = 350,000) | AID 485281, 2010; active = well fitted inhibition curve with a large enough effect; inconclusive = small, poorly fitted or top-dose-only effect; inactive = no such curve, though single readings can be large or run the other way; also: potency is read from the fitted curve at half-maximal effect; % is scaled to controls: 0 for no effect and ±100 for the full control effect; nearly all actives have a fitted effect of over 20% in size
Target sequence (P02791 2-175 limits assumed): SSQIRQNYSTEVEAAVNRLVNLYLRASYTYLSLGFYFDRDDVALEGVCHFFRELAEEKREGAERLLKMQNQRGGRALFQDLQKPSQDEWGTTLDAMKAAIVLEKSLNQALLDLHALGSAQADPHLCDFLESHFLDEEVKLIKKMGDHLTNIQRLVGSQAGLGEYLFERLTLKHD
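Apoferritin-based anesthetic binding model; compound displacement of fluorescent 1-AMA measured as endpoint fluorescence after 10 minutes at room temperature, scaled to free-ligand and complex controls.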
D2 ag-1: HTS Assay for Allosteric Agonists of the Human D2 Dopamine Receptor: Primary Screen for Agonists. actives 0.53% (n = 340,000). activation, % at 2 µM. D(2) dopamine receptor (Homo sapiens), P14416. HEK293 T-REx D2 cells, calcium flux agonist mode;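 active = activation over 3 SD above normal in the single-dose calcium agonist read, cut at about 30% in these data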; also: 0% is about no effect
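Calcium-flux readout, 1 cycle/sec over 180 s following compound pin transfer, in inducible HEK293 Trex D2 cells (force-coupled); dopamine controls included. Positive calcium responses during this window marked compounds as potential agonists.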
D2 PAM-1: Beta-Arrestin HTS for Positive Allosteric Modulators of the Human D2 Dopamine Receptor: Potentiators | DiscoveRx D2 beta-arrestin cells, luminescence, 90 min; 100% = 57 uM dopamine signal | potentiation, % (test concentration not listed) | D(2) dopamine receptor (Homo sapiens), P14416 | actives 0.23% (n = 360,000); in the data active = potentiation above about 50%; inconclusive = mostly about 30% to 49%
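PathHunter D2 cells, attached overnight at 37 deg C, received compound in DMSO plus dopamine at EC20 (50 nM final) for 90 min at 37 deg C. Beta-arrestin recruitment was read as luminescence after 1 h with detection reagent at ambient temperature.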
D2 PAM-2: HTS Assay for Positive Allosteric Modulators of the Human D2 Dopamine Receptor: Primary Screen for Potentiators | AID 485347, 2010 | D(2) dopamine receptor (Homo sapiens), P14416 | potentiation, % at 10 µM | actives 0.34% (n = 340,000) | HEK293 T-REx D2, calcium flux, EC20 dopamine potentiation;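 active = potentiation over 3 SD above the plate norm, cut at about 30% in these data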; also: 0% is about no effect
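Calcium flux readout, no-wash dye, 1 read/s. Inducible HEK293 Trex D2 line, overnight 30 C. Compound alone 180 s (agonist flags), then EC20 dopamine, another 180 s to score potentiation.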
D2 ag-2: Beta-Arrestin HTS for Positive Allosteric Modulators of the Human D2 Dopamine Receptor: Agonists; AID 624465, 2012; DiscoveRx PathHunter D2 beta-arrestin, luminescence, 90 min; 100% = 57 uM dopamine signal; activation, % (concentration not given with the values); actives 0.084% (n = 360,000); in the data active = activation above about 40%; inconclusive = between about 15% and that limit
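Agonist mode: compounds alone added to overnight-plated D2 PathHunter cells for 90 min at 37 C, with 57 uM final dopamine (EC100) defining full response. Beta-arrestin recruitment detected by chemiluminescent reagent, read after 1 h at ambient temperature.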
D2 antagonist: HTS Assay for Allosteric Antagonists of the Human D2 Dopamine Receptor: Primary Screen for Antagonists | D(2) dopamine receptor (Homo sapiens), P14416 | HEK293 TREx D2 cells, calcium flux, dopamine EC80 | inhibition, % at 10 µM | actives 2% (n = 340,000) | AID 485344, 2010; in the data active = inhibition above about 30%; inactive = below that, where a call was filed; also: 0% is about no effect
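Overnight-induced (tetracycline, 30 C) HEK293 T-REx cells carrying force-coupled D2 receive a no-wash calcium dye, then compound, then EC80 dopamine at 180 s; signals are read kinetically throughout.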
* marks the source's active call; other numbers are inactive results; ? = inconclusive; . = no result shown. In the library only some 2.5% were active in any assay of this set; here they are far more common.

SMILES	Anesthetic bind	D2 ag-1	D2 PAM-1	D2 PAM-2	D2 ag-2	D2 antagonist
COc1ccc(/C=C/c2n[nH]c(=O)c(C#N)c2C)cc1	-2%	-1	1	-5	0	-14
CSc1ccc(CN2CCN(Cc3ccccc3)C(CCO)C2)cc1 (configuration not stated)	-8%	1	-16	-17	-1	14
CN(CC(=O)Nc1ccc(C#N)cc1)Cc1ccc(Cl)c(Cl)c1	-11%	0	-7	-7	-1	-18
Cc1cc2ccccc2c(=O)n1CC(=O)NCC(=O)N1CCN(c2ccccc2)CC1	-3%	1	-7	0	-4	64*
O=C(c1ccc(F)cc1)N1CCN(Cc2ccccc2)CC1	-2%	0	-15	-8	-7	3
CCc1ccc2c(c1)Sc1ccccc1CC2N1CCN(C)CC1 (configuration not stated)	.	.	-13	.	-3	.
CCCCCCCNC(=O)C1(CC2CC(c3ccc(Cl)cc3)=NO2)CCN(C(=O)c2cc(OCC)c(OCC)c(OCC)c2)CC1 (configuration not stated)	-5%	1	-7	-11	0	44*
CCCCN(CC)CCNC(=O)Cn1cc2c(n1)-c1c(oc(C(=O)N3CCCC3)c1C)CC2	-6%	-1	-4	3	1	-24
COc1ccc(OCC(=O)Nc2ccc3c(c2)C(=O)NC3=O)cc1	-3%	0	-11	1	-1	-30
CCCC(CCC)c1nc2ccncc2[nH]1	-4%	0	-1	36*	3	-5
CCC(C)C(NC(=O)C(Cc1ccc(O)cc1)NC(=O)C(N)C(C)C)C(=O)NC(Cc1cnc[nH]1)C(=O)N1CCCC1C(=O)NC(Cc1ccccc1)C(=O)O (configuration not stated)	33%	.	.	.	.	.
COc1cccc(C(=O)O/N=C(\N)Cc2ccc(Cl)cc2)c1	-15%	0	125*	-3	?	0
O=C(CN1CCCCC1)N1CCN(c2ccccc2)CC1	3%	2	-1	-6	-5	23
CC(C)CN1C(=O)C(=O)N(CC(=O)NC(C)CCc2ccccc2)C1=O (configuration not stated)	.	1	19	-2	4	52*
COc1cc2c(cc1OC)C1Cc3ccc(OC)c(OC)c3CN1CC2 (configuration not stated)	-9%	5	-47	-22	-4	80*
O=C(COc1ccccc1Cl)Nc1ccccc1C(=O)Nc1cccc(C(=O)O)c1	-6%	0	-4	-1	-1	31*
Cc1cccc(Nc2nc3c(c(=O)n(C)c(=O)n3C)n2Cc2ccccc2)c1	2%	-1	-16	46*	-5	8
O=S(=O)(c1ccccc1)c1nc(-c2ccco2)oc1N1CCCCCC1	-20%	0	-15	.	-3	12
O=C(CN1CCCCCC1)Nc1ccc(Br)cn1	-12%	-1	-3	12	-5	41*
CCc1ccc(CNC(=O)c2cc(-c3ccc(Br)s3)nc3ccccc23)cc1	-6%	0	.	0	.	.
COc1ccc(NC(=O)c2nn(C)c3c2CS(=O)(=O)c2ccccc2-3)cc1	-13%	1	-15	37*	0	-6
O=C(NCc1ccccc1)c1cc(S(=O)(=O)N2CCCCC2)ccc1N1CCOCC1	-9%	.	-1	.	-1	.
